# Screening data deposited in PubChem BioAssay by several laboratories.
# The list is not random: actives were taken first. Their share in the collection is about 4.2%.
# hcDAF12 agonist – activates DAF-12 receptor from parasite H. contortus. 370,000 tested, 1.4% active. AID 652067. HEK293 hcDAF-12 lit1-tk-luc reporter, luminescence; 0% DMSO, 100% Δ7-dafachronic acid. activation, % at 6.8 µM;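 active = activation above the mean of all tested compounds plus 3 SD, cut at about 5.5% in these data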;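 also: 100% = response to 3 µM Δ7-dafachronic acid high control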
# DAX1 StAR inh – blocks DAX1 repression of SF-1 activated StAR promoter | AID 652010 | inhibition, % at 6.8 µM | HEK293T StAR-luciferase reporter, SF-1/DAX-1 repression relief | 370,000 tested, 1.1% active;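 active = inhibition above the mean over all tested compounds plus 3 SD, cut at about 3.6% in these data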;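 also: 0% = DAX-1 cells with DMSO and 100% = cells lacking DAX-1 with DMSO; higher inhibition means more luminescence from relief of DAX-1 repression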
# ssDAF-12 act – S. stercoralis DAF-12 activation, primary screen | HEK293 ssDAF-12/GRIP1 lit1-tk-luc reporter, luminescence; % of 3 µM dafachronic acid response | activation, % at 6.8 µM | 370,000 tested, 1% active;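 active = activation above the mean over all tested compounds plus 3 SD, cut at about 0.9% in these data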;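 also: 0% = DMSO-only wells and 100% = 3 µM delta7-dafachronic acid wells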
# hgDAF12 agonist – activates the H. glycines DAF-12 receptor ligand-binding domain; HEK293 GAL4-hgDAF12 UAS-luciferase reporter, agonist luminescence; normalized to butyrate control; activation, % at 6.8 µM; 370,000 tested, 1.8% active;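 active = activation above a cutoff set at the mean of all screened compounds plus 3 SD, cut at about 10% in these data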;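 also: 0% = DMSO wells and 100% = sodium butyrate wells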
# esBAF inh – blocks esBAF chromatin remodeling in mouse ES cells | Bmi1-luciferase knock-in reporter, 24 h; 100% = twice the neutral-well signal | reporter increase, % at 12.5 µM | 350,000 tested, 2% active | AID 602393; in the data active = activation above about 40%; inconclusive = no clear call, values can overlap the other calls;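 also: 0% = median of the plate's neutral control wells and 100% = double that signal; a rise in the Bmi1 reporter signal indicates esBAF inhibition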
# Wnt act – activators of Wnt/beta-catenin signaling; Wnt/beta-catenin reporter cell assay, activator, plate reader; activation, % at 9.35 µM; 300,000 tested, 1.2% active; AID 743398; in the data active = activation above about 30%, passing the limit was not always enough; inconclusive = no clear call, values can overlap the other calls;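 also: 0% = neutral control wells and 100% = positive control wells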
# * hit, by the source's call; ? = inconclusive; / = not tested or not shown.
SMILES,hcDAF12 agonist,DAX1 StAR inh,ssDAF-12 act,hgDAF12 agonist,esBAF inh,Wnt act
O=C1CCC(C(=O)Nc2ccc(Cl)cc2)N1 (stereo unspecified),0.6,0.0,-1.1,4.9,-6.4,1.5
COc1c(C(=O)Nc2nccs2)ccc2ccccc12,4.8,0.8,-0.6,8.5,41.7*,37.2*
Cc1ccc(Nc2cccc(C(F)(F)F)c2)nn1,1.2,-0.4,-0.6,2.9,/,-0.5
COc1ccc(/C=C2\SC(=O)N(CCNC(=O)CCS(=O)(=O)c3ccc(C)cc3)C2=O)cc1,4.3,0.7,0.3,9.2,/,33.2*
O=C(CSc1ncccn1)c1ccccc1Br,0.5,0.1,-1.0,2.9,40.9*,/
Cn1nnc(NC(=O)C(c2ccccc2)c2ccccc2)n1,0.1,0.1,-0.6,0.3,-1.9,39.6*
COc1ccc(NC(=O)Nc2ccc3c(c2)C(=O)N([C@@H](C)CO)C[C@H](C)[C@H](CN(C)C(=O)Nc2ccc(OC)cc2)O3)cc1,/,/,/,/,1.2,/
O=C(CSCc1ccc(Cl)cc1)Nc1ccc2c(c1)OCO2,-1.1,0.0,-0.9,0.6,/,/
COc1ccc(S(=O)(=O)N[C@@H]2CC[C@@H](CCNC(=O)c3ccccc3F)O[C@@H]2CO)cc1,/,/,/,/,-2.5,/
O=C(CSc1nncs1)NCCCc1ccccc1,-0.5,0.6,-0.8,0.8,/,77.9*
O=C(C[C@@H]1C=C[C@@H](NC(=O)c2cccc(F)c2)[C@@H](CO)O1)Nc1nccs1,/,/,/,/,3.4,/
COc1ccc(NC(=O)c2cc3ccccc3o2)cn1,2.0,0.6,-0.2,9.7,68.5*,42.8*
CC(C)(C)C1CCC(=O)N(CCSc2ccccc2)CC1 (stereo unspecified),3.5,1.9,0.0,4.5,62.4*,46.9*
COc1ccc(C(=O)CN2C(=O)c3ccccc3C2=O)cc1,0.3,0.4,1.5*,2.2,30.3,-1.7
CCCC(=O)Nc1sc2c(c1C#N)CCCCC2,0.4,0.6,-0.8,7.8,85.1*,1.9
CCc1ccc(C(O)c2ncc(-c3ccccc3F)[nH]2)cc1 (stereo unspecified),0.9,4.1*,-0.3,4.4,/,11.2
CCOc1ccc(Br)cc1C(=O)N/N=C/c1c[nH]c2ccccc12,-0.3,-0.1,-0.9,1.7,3.1,-0.7
CN(C)/C=N/c1ncc(C(=O)c2ccc(-c3ccccc3)cc2)s1,-0.2,0.0,-2.2,11.6*,/,-1.1
CC(C)c1ccc(CNc2ccc([N+](=O)[O-])cn2)cc1,2.9,3.9*,-1.2,11.7*,/,7.4
CN(C)C(=O)C[C@H]1CC[C@H]2[C@@H](COc3ccc(NC(=O)c4ccc(F)c(F)c4)cc3C(=O)N2C)O1,/,/,/,/,5.1,/
CCCOc1ccc(-c2nnc(-c3ccco3)o2)cc1,4.5,3.7*,0.0,11.1*,-59.5,3.7
O=c1[nH]c2ccccc2nc1-c1ccc(Cl)cc1,5.0,1.2,-0.2,6.1,/,50.9*
CC(=O)N1C[C@@H]2[C@H](c3ccccc31)[C@H](CO)N2S(=O)(=O)c1ccccc1,/,/,/,/,2.5,/
C=CCN1N=C(/C=C/c2ccc(C)cc2)CCC1=O,1.1,0.9,-0.6,7.1,55.8*,6.4
CC1(N2CCCCC2)C(=O)c2ccccc2C1=O,1.8,0.4,1.0*,1.7,/,-1.6
SMILES,hcDAF12 agonist,DAX1 StAR inh,ssDAF-12 act,hgDAF12 agonist,esBAF inh,Wnt act
O=C(O)c1ccc(/C=N/N2CCN(c3ccccc3)CC2)cc1,1.6,0.8,-1.0,10.0,41.9*,6.2
CCOC(=O)c1cnc2c(ccc3ccccc32)c1N,5.3,1.1,-0.7,7.6,45.4*,10.3
O=C(/C=C/c1cc2ccccc2o1)c1ccccc1O,1.2,0.4,-1.0,6.1,/,38.7*
O=C(O)c1ccc(-c2noc(-c3cccc(Cl)c3)n2)cc1,-0.2,-0.1,-1.3,0.9,62.8*,17.3
Nc1ccc2nc(CCCCc3nc4ccccc4[nH]3)[nH]c2c1,-0.1,0.4,-0.1,1.0,7.5,0.4
CCNC(=O)C[C@@H]1CC[C@H]2[C@@H](COc3ccc(NC(=O)c4ccc5c(c4)OCO5)cc3C(=O)N2C)O1,/,/,/,/,4.5,/
COc1ccc(-c2ccc3c(c2)O[C@H](CN(C)C)[C@@H](C)CN([C@@H](C)CO)S3(=O)=O)cc1,/,/,/,/,-2.7,/
COc1ccc(/C=N/NS(=O)(=O)c2ccccc2)cc1OC(=O)c1ccc(C)cc1,0.4,-0.4,-1.2,-0.7,1.6,/
CC(C)(C)NC(=O)C(=O)N/N=C/c1ccc(Br)cc1,-0.3,-0.1,-1.3,3.8,/,/
O=C(CCN1C(=O)/C(=C/C=C/c2ccccc2)SC1=S)Nc1ccccn1,-2.3,-0.5,-1.8,-1.0,/,1.9
COc1ccc(C(C(=O)NC(C)(C)C)n2c(=O)c(-c3ccco3)nc3ccccc32)cc1 (stereo unspecified),0.6,-1.3,1.5*,2.3,/,19.2
COC(=O)c1ccccc1OCCCOc1ccc(C=O)cc1OC,3.1,0.3,-0.8,7.5,70.1*,/
O=c1[nH]cnc2scc(-c3ccc(-c4ccccc4)cc3)c12,2.5,2.6,-0.8,7.9,24.1,/
CCN(C(=O)c1cccs1)c1nc(-c2ccc(OC)cc2)cs1,-0.9,-0.2,-1.5,1.5,/,14.3
CCOc1ccc(N/C=C/C(=O)c2ccc(OC)c(OC)c2)cc1,-1.0,0.1,-1.2,-3.9,70.0*,5.3
COc1ccccc1-c1cn(CC[C@H]2CC[C@@H](NC(=O)C3CCC3)[C@@H](CO)O2)nn1,/,/,/,/,-4.4,/
CCc1ccc(/C(C)=N/NC(=O)c2ccccn2)cc1,-0.3,0.3,-1.0,0.6,4.5,-2.4
COc1ccc(NC(=O)C(c2ccnc3ccccc23)n2c(=O)c(-c3ccccc3)nc3ccccc32)cc1 (stereo unspecified),5.6*,-0.6,-0.4,-1.4,/,2.7
Cc1cc(C(=O)CN2CCCCC2)c(C)n1-c1ccc(F)cc1,0.5,1.1,-1.1,5.3,/,7.1
Cc1ccc(Nc2nc(N)nc(CCl)n2)cc1,1.6,-1.1,-0.4,2.8,/,39.1*
Cc1csc(Nc2ccc(Cl)cc2)n1,-1.5,1.3,0.0,8.7,75.8*,11.3
CC(=O)N[C@@H]1CC[C@@H](CCNC(=O)C2CC2)O[C@@H]1CO,/,/,/,/,-3.6,/
CCCNC(=O)Nc1ccc2c(c1)C(=O)N(C)C[C@@H](OC)[C@H](C)CN(Cc1ccc(-c3ccccn3)cc1)[C@@H](C)CO2,/,/,/,/,3.5,/
O=C1S/C(=C\c2ccc(N3CCOCC3)o2)C(=O)N1c1ccccc1,-1.1,-0.2,-1.2,-2.1,0.0,-3.6
